# High-throughput results: PubChem BioAssay, Buhrlage Lab, Dana-Farber Cancer Institute and Novartis Institutes for BioMedical Research (Cambridge, Mass)
# USP28 inh: inhibitors of human USP28 deubiquitinase. AID 1645857, 2021. Ubiquitin carboxyl-terminal hydrolase 28 (Homo sapiens), Q96RU2. hit rate 3% among 47,000. inhibition, % at 25 µM. purified USP28, Ub-rhodamine cleavage fluorescence, 30 min
# OTUD3 block: inhibitors of human OTUD3 deubiquitinase; inhibition, % at 25 µM; AID 1645858, 2021; hit rate 0.7% among 47,000; purified OTUD3, Ub-rhodamine fluorescence, 2 h
# Target sequence (Q5T2D3 whole entry, looked up): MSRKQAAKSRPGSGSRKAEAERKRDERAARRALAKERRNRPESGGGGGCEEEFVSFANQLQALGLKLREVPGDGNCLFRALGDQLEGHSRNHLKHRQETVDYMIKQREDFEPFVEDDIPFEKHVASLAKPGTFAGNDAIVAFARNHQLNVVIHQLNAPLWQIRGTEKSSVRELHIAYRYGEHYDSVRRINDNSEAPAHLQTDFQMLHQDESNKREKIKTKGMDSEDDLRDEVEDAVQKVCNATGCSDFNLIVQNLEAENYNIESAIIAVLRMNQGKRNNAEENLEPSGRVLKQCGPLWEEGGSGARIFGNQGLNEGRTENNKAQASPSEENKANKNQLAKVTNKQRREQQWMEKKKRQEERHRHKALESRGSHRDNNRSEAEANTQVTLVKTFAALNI
# USP30 inh: inhibitors of human USP30 deubiquitinase; Ubiquitin carboxyl-terminal hydrolase 30 (Homo sapiens), Q70CQ3; purified USP30, Ub-rhodamine cleavage fluorescence; inhibition, % at 25 µM; hit rate 5.3% among 47,000; AID 1645860, 2021
# USP17 block: inhibitors of human USP17 deubiquitinase. Ubiquitin carboxyl-terminal hydrolase 17-like protein 5 (Homo sapiens), A8MUK1. AID 1645855, 2021. inhibition, % at 50 µM. purified USP17, Ub-rhodamine cleavage fluorescence, 3 h. hit rate 6.5% among 47,000
# * = called active by the depositor; · = no result shown. In the library only some 12% were active in any assay of this set; here they are far more common. Cut-off read from the data, not from the text of the source: active = inhibition above about 30%; inactive = the rest.
SMILES,USP28 inh,OTUD3 block,USP30 inh,USP17 block
O=C(CSc1nc(-c2ccccc2)c2ccccc2n1)NCc1ccc(C(=O)O)cc1,13.2,6.1,31.9*,17.4
Cc1nnc(Nc2cccc(C3CCCN(CC(N)=O)C3)n2)s1 (centres undefined),11.2,10.9,30.1*,7.9
COc1ccc(O)c(C(=O)c2cc(C#N)c(=O)n(-c3cccc(C(F)(F)F)c3)c2)c1,9.9,-14.6,-33.0,17.0
CNC(=O)c1cccc(Nc2c(-c3ccc(OC)cc3)nc3cnccn23)c1,-32.4,-27.7,-117.4,-37.8
CC(C)CNc1nn2c(-c3ccccc3CO)cnc2s1,-7.8,-10.1,11.7,-10.5
COc1ccccc1Nc1ncccc1C(=O)Nc1ccnn1C1CCCC1,-6.0,-13.0,-0.9,-4.3
O=C(c1ccncc1)N1CCC2(CC1)CC1(CO2)Nc2ccccc2-n2cccc21 (centres undefined),-1.2,-9.2,-79.3,38.1*
Cc1nn(C)cc1NC(=O)Nc1ccc(F)cc1,14.0,12.8,30.5*,11.5
c1ccc(-c2ccc(-c3nc(-c4ccncc4)no3)cc2)cc1,-9.0,-18.1,-18.9,-3.1
Cc1ccc(N2C(=O)N(CC(=O)Nc3ccc4c(c3)OCCO4)C(=O)C2C)cc1 (centres undefined),28.7,4.5,7.6,-0.4
O=C(c1ccc(-n2cnnn2)cc1)N1CCOC(c2ccccc2)C1 (centres undefined),0.4,6.1,-2.7,-7.4
CCCCCCCCCCCCCCCc1cc(O)cc(O)c1,-16.7,-5.5,1.8,30.0*
CCn1cc(S(=O)(=O)Nc2ccccc2F)c2cccnc21,1.1,3.5,-34.7,7.7
CC(=O)N1CCc2cc(S(=O)(=O)NCCC(=O)Nc3cccc(C)c3C)ccc21,11.9,8.9,63.7*,33.7*
CC(C)Cc1nc2sc3c(NC4CCCCC4)ncnc3c2c2c1CCC2,-8.2,-3.7,-8.5,-8.1
FC(F)(F)c1cc(-c2ccccc2)nc2[nH]c3ccccc3c12,5.9,5.6,14.3,6.9
COc1ccc(CNC(=O)c2cc(C3CC3)nc3c2cnn3C(C)C)cc1,17.6,-17.3,-58.2,-16.3
COc1c(C)c(C(O)C(C)O)c2[nH]c3ccc(CC=C(C)C)cc3c2c1O (centres undefined),48.2*,-46.9,48.4*,98.7*
CCOc1ccc(CCNC(=O)Cn2c(-c3ccc(F)cc3)cc(C(C)=O)c2C)cc1OCC,-2.2,1.2,-2.4,1.1
Cc1ccc(Cn2c(SCc3ccccc3C#N)nc3ccccc3c2=O)cc1,-83.6,-60.1,-274.7,·
CCN(Cc1ccccc1)C(=O)Cn1ccc2ccn(C)c2c1=O,12.7,2.7,20.0,4.4
CC1(C)CC(=O)C2(Cc3cc([N+](=O)[O-])ccc3N3CCCC32)C(=O)C1 (centres undefined),-7.6,-11.1,-22.2,36.0*
Cc1nn(-c2ccccc2)c2[nH]c(=O)c(CNc3ccccc3)cc12,-38.4,-22.0,-37.7,27.3
O=C(NCCc1nc2ccccc2n1CCOc1ccccc1Cl)C1CCCCC1,30.0*,24.8,55.4*,64.1*
O=C(c1cc(S(=O)(=O)Nc2ccc(Cl)cc2)ccc1Cl)N1CCCc2ccccc21,-40.9,-36.3,-159.8,-82.6
SMILES,USP28 inh,OTUD3 block,USP30 inh,USP17 block
CCc1ccc2[nH]c(=O)c(CN(CCc3ccc(OC)c(OC)c3)C(=O)Nc3ccccc3)cc2c1,22.9,0.5,54.4*,44.2*
Cc1cc(C)c(NC(=O)CSc2nc3nccnc3c(=O)n2Cc2ccccc2Cl)c(C)c1,36.5*,30.8*,-11.3,49.2*
CC1=C(C)C(N(c2ccccc2)c2ccccc2)N(CCC(C)C)C1=O (centres undefined),15.5,9.9,16.0,75.6*
Cc1nc(-c2cccc(S(=O)(=O)N3CC(=O)Nc4ccccc43)c2)no1,9.0,8.9,17.9,3.0
C/C=C1/C2=CCCN3C(=O)O[C@H]([C@H]1O)[C@H]23,69.1*,0.5,13.6,72.2*
COc1ccc(C(=O)OC(C)C(=O)NCC2CCCCC2)cc1S(=O)(=O)N1CCOCC1 (centres undefined),-10.8,-4.8,-5.7,-14.9
O=C(COc1ccc(N2CC(C(=O)NCc3ccccc3)CC2=O)cc1)Nc1ccccc1Cl (centres undefined),12.5,12.8,52.0*,56.0*
O=C(NCCc1cccc(F)c1)c1nc2c(s1)CCCN2C(=O)C1CC1,36.8*,3.0,12.2,-9.3
Cc1cc(-c2cnc(N3CCSCC3)nc2[C@@H]2CCCO2)on1,-0.2,2.8,32.6*,30.0
CCOC(=O)N1CCC(NC(=O)c2cnn3c(-c4ccccc4)ccnc23)CC1,2.7,0.0,39.6*,32.0*
CCS(=O)(=O)N1Cc2ccccc2CC1C(=O)N=c1sc2ccccc2n1C (centres undefined),7.9,-33.1,-100.8,0.1
Cc1c(OCc2ccc(Cl)cc2Cl)ccc2c1OC(C)(C)CC2=O,5.6,12.1,29.2,27.3
CCn1c(=O)n(CC)c2cc([C@@H]3OC(C)(C)C4CC3[C@H](C)[C@@H](O)C4)ccc21 (some centres undefined),5.1,4.8,3.5,4.3
CCOC(=O)N1CCN(Cc2nnnn2-c2cccc(F)c2)CC1,10.7,22.8,34.4*,17.2
COCCN1C(=O)c2ccccc2C(C(=O)Nc2cc(C)ccn2)C1c1cccs1 (centres undefined),7.3,6.8,33.2*,9.3
CC(C)C1Nc2ccc(C(=O)NCc3ccccc3)cc2NC1=O (centres undefined),0.1,7.1,-7.4,36.3*
c1ccc(-c2cc(-c3nnc4c5ccccc5cnn34)[nH]n2)cc1,-6.5,0.0,6.6,47.2*
Nc1nc(/C=C/c2ccc(Br)cc2)nc(-c2ccccc2O)n1,7.4,21.6,15.0,22.7
Cc1ccc(CSC2=NS(=O)(=O)c3ccccc3N2)cc1,56.9*,10.8,19.8,17.1
CN(C)S(=O)(=O)c1ccc(C(=O)Nc2sccc2C#N)cc1,-23.0,-20.5,-90.1,-6.7
CC1CC(=O)Nc2cc(S(=O)(=O)Nc3cccc(F)c3)ccc2S1 (centres undefined),13.8,13.0,31.4*,11.8
O=C(Cn1c(=O)n(CC(=O)NC2CCCC2)c(=O)c2ccccc21)Nc1cc(Cl)ccc1Cl,34.3*,27.6,64.8*,42.5*
COc1ccc(OC)c(CC(=O)N2CCc3nc(N4CCCCC4)[nH]c(=O)c3C2)c1,-6.2,-3.3,-1.4,-10.5
O=C(c1cc2c(=O)n3ccccc3nc2n1Cc1ccccc1)N1CCCCCC1,-9.8,-4.1,-15.3,-9.5
COc1ccc(CCNC(=O)c2cnc3sc4c(n3c2=O)CCCC4)cc1OC,40.3*,-6.3,0.0,-19.7
Cc1sc2ncn(CC(=O)Nc3ccccc3)c(=O)c2c1C,22.6,6.8,-133.3,39.4*
O=C(COc1ccc(N2CC(C(=O)NCc3ccccc3)CC2=O)cc1)Nc1ccc(F)cc1 (centres undefined),22.8,12.1,57.9*,60.3*
NC(=O)Cn1c(=O)n(Cc2ccc(C(=O)NC3CCCC3)cc2)c(=O)c2ccccc21,22.9,22.6,28.6,53.1*
